Data on 19 compounds can be found in publication PMC4552634, “A New Set of Chemical Starting Points with Plasmodium falciparum Transmission-Blocking Potential for Antimalarial Drug Discovery” (PLoS ONE, 2015).

Among all 13,000 compounds or so, about 3,200 (25%) showed an effect of 50% or more. This is one part of the list.

The subject of this assay is P. falciparum stage V gametocytes. More on the design: BacTiter-Glo ATP luminescence viability of purified stage V gametocytes in 384-well plates, per cent inhibition versus DMSO. Particulars: 48 h, 5 µM; inhibitor.
`CN1CCN(CC(=O)Nc2cccc(-c3ccc(-c4nc5ccc(C(F)(F)F)cc5[nH]4)cc3)c2)CC1` [TCMDC-136984]: the “% Inhibition” value is listed as -3.609%.
Next, `O=C(Nc1cc(C(F)(F)F)cc(C(F)(F)F)c1)c1cccc([N+](=O)[O-])c1` [TCMDC-123503]: -13.95%; `COc1ccc(NC(=O)NC2CCN(CCCOc3cc(C)nc4ccccc34)CC2)cc1OC` [TCMDC-136281]: 77.42%; `CC(=O)Nc1ccc(CNCCc2ccc(NC(=O)c3cc(Cl)cc(Cl)c3)cc2)cc1` [TCMDC-140678]: 2.681%.
The value for `C=C[C@]1(C)C[C@@H](OC(=O)c2cncn(COC)c2=O)[C@]2(C)[C@H](C)CC[C@]3(CCC(=O)[C@H]32)[C@@H](C)[C@@H]1O` [TCMDC-141314] was 6.014%.
Take `COc1nc2c(N3CCN(CCNCc4ccc5c(n4)NC(=O)CS5)CC3)ccnc2cc1F` [TCMDC-135193]: the “% Inhibition” value is listed as -2.167%.
The value for `O=C(NCCN1CCOCC1)c1ccc(O)c(-c2cccc(C(F)(F)F)c2)c1` [TCMDC-140162] was 21.52%.
Turning to `c1ccc(CNCc2ccc(-c3cccc(-c4nc5ccccc5[nH]4)c3)cc2)cc1` [TCMDC-132545], the “% Inhibition” value was 18.29%.
Turning to `CC(C)(CNC(=O)C1CCN(CCOCc2ccccc2)CC1)c1nc(-c2ccc(Cl)c(O)c2)c(-c2ccncc2)[nH]1` [TCMDC-141122], the “% Inhibition” value is reported as -51.1%.
The value for `COc1ccc2ncc(F)c(CCN3CC(O)C(CNCc4ccc5c(n4)NC(=O)CS5)C3)c2c1` (stereo not shown) [TCMDC-136187] was 16.49%; that for `COC(=O)c1cc(C(O)CNC(C)CCCc2ccccc2)ccc1O` (stereo not drawn) [TCMDC-131241] was -5.82%.
Consider `CCN(CC)c1ccc2nc(N)nc(N)c2c1` [TCMDC-137860], for which the “% Inhibition” value was -57.34%.
On to `Cc1ccc(CCOCCCCCNCC(O)c2cc(Cl)c(N)c(Cl)c2)cc1` (stereo not drawn) [TCMDC-132077], for which the “% Inhibition” value turned out to be 0.6115%.
Next, `Cc1cccc(CNc2nc(C)cc(NCCC(=O)NCc3cccc(F)c3)n2)c1` [TCMDC-134882]: 28.72%; `Cc1cc(C(F)(F)F)n2nc(C3CCN(Cc4cc(C)c(O)c(C)c4)C3)cc2n1` (stereo not shown) [TCMDC-124827]: 92.15%.
The value for `CC(=NNc1nc2ccccc2s1)c1ccccn1` [TCMDC-124267] was 64.52%.
The value for `Cc1cc(NCCC(=O)NCc2cccc(F)c2)nc(NCCc2ccc(F)cc2)n1` [TCMDC-134781] was 71.46%; that for `CCOc1ccccc1CCNC(C)Cc1ccc(C(=O)Nc2ccc(CC(C)NCCc3cccc(Cl)c3)cc2)cc1` (stereo not shown) [TCMDC-139805] was 111.8%; that for `Cc1cccc2[nH]c(-c3cccc(-c4cccc(NC(=O)CNc5ccc(C(N)=O)cc5)c4)c3)nc12` [TCMDC-132165] was -3.752%.

Usually % Inhibition stands for the relative decrease from the control value, in per cent.
